Test results reported in PubChem BioAssay AID894 (National Center for Advancing Translational Sciences (NCATS), 2007).
Out of some 150,000 compounds screened, about 6,500 (4.3%) were called active. Not shown: some 12% with an inconclusive outcome. Calls follow the shape of the dose curve; as a rule, active = well fitted inhibition curve with a large enough effect (not every such curve was filed as active); inconclusive = small, poorly fitted or top-dose-only effect, or another doubt; inactive = no such curve, though single readings can be large or run the other way. This excerpt belongs to a sample that is enriched for actives.

molecular target: 15-hydroxyprostaglandin dehydrogenase [NAD(+)] (Homo sapiens) (UniProt P15428); assay: qHTS Assay for Inhibitors of HPGD (15-Hydroxyprostaglandin Dehydrogenase); details: purified HPGD, NADH fluorescence kinetic, PGE2 substrate; activity change, negative = inhibition: stronger effect = lower value
Sequence (P15428 whole entry, looked up): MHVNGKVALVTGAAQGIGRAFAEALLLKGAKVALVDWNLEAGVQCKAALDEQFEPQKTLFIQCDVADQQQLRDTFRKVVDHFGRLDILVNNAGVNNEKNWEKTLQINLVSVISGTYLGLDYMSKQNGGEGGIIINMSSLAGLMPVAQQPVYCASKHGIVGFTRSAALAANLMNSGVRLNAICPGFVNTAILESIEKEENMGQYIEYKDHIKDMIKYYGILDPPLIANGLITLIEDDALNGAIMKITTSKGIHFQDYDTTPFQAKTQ
Outline: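 20 nM HPGD preincubated 15 min at room temperature with compound in 50 mM Tris-HCl pH 8, 0.01% Tween 20. Started with 1 mM NAD+ and 30 uM prostaglandin E2; NADH fluorescence (360/450 nm) read 5 times over 30-s intervals, last minus first.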
% is scaled to controls: 0 for no effect and ±100 for the full control effect; potency is read from the fitted curve at half-maximal effect.

Structure (SMILES)	Potency	activity change, negative = inhibition
Cc1nc([N+](=O)[O-])nn1C12CC3CC(CC(Br)(C3)C1)C2	14.1 µM (active)	–
O=C(NCCOc1ccccc1Cl)C(=O)Nc1ccccc1	–	-2.3% (inactive)
COc1cccc(NC(=S)NC(=O)c2c(Cl)c(C)nn2C)c1	–	-18.7% (inactive)
CCOc1cc(C(=O)OCC(=O)Nc2cccc(C)c2)ccc1OCC(=O)N1CCOCC1	–	-18.5% (inactive)
COC(=O)C1=C(C(=O)OC)[C@@H]2N(Cc3ccccc3)c3ccccc3[C@@]23C[C@@H](C(=O)OC)N(S(=O)(=O)c2ccc(C(F)(F)F)cc2)C3=N1	–	-11.4% (inactive)
CSCc1ccc(C(=O)Nc2cc(C)cc(C)c2)cc1	–	-12.7% (inactive)
CC(=O)c1c(Nc2ccccc2)sc(C(=O)c2ccccc2)c1C	–	-1.98% (inactive)
CCCCC1S/C(=N/N=C/c2cccs2)NC1=O (centres undefined)	–	-7.59% (inactive)
O=C1NC(c2ccccc2)=NC1(Nc1ccccn1)C(F)(F)F (centres undefined)	–	-0.712% (inactive)
CCOC(=O)CSc1nc2c(sc(=S)n2CCc2ccccc2)c(=O)n1Cc1ccco1	20 µM (active)	–
O=[N+]([O-])c1cccc(C2=NCCS2)c1	–	-12.8% (inactive)
O=C(CCC(=O)c1cccs1)NCc1ccccc1	31.6 µM (active)	–
CCOc1ccc(C(=O)NC(C(=O)NCc2ccccn2)C(C)C)cc1 (centres undefined)	–	-8.11% (inactive)
CCCCC/C=C\CC1OC1CCCCCCCC(=O)O (centres undefined)	–	-7.93% (inactive)
N#CC1=C(N)OC2=C(C(=O)CCC2)C1C1CC=CCC1 (centres undefined)	20 µM (active)	–
COc1ccccc1N1CCN(C(=O)c2cc(-c3ccc(Br)cc3)on2)CC1	–	-29.1% (inactive)
Cc1c(/C=N/N2C(=O)C3C4C=CC(C4)C3C2=O)c2ccccc2n1C (centres undefined)	–	-1.58% (inactive)
COc1cc(OC)c(-n2c(C)cc(C=O)c2C)cc1Cl	3.55 µM (active)	–
CCCN(CC1COc2ccccc2O1)C(=S)Nc1ccc(C)cc1 (centres undefined)	–	-7.28% (inactive)
CC(=O)Nc1ccc(S(=O)(=O)NCCc2ccccc2)cc1	–	-7.41% (inactive)

Structure (SMILES)	Potency	activity change, negative = inhibition
COc1cc(NS(=O)(=O)c2ccc(N=Cc3c(C)[nH]n(-c4ccccc4)c3=O)cc2)nc(OC)n1	–	-14.8% (inactive)
CC(C)CCNC(=O)c1cccnc1Sc1ccccc1	–	-7.91% (inactive)
Cc1ccc(C2CC(=O)NC(SCC(=O)OCc3ccccc3)=C2C#N)o1 (centres undefined)	–	-25.8% (inactive)
O=C(NC(=S)NC1CCSC1=O)c1ccccc1F (centres undefined)	–	-13.4% (inactive)
CCOC(=O)c1c(C)[nH]c(C(=O)COc2ccc3c(c2)OCO3)c1C	–	-6.28% (inactive)
Cc1ccc(CN2C(=O)N/C(=C/c3cc(C)n(-c4ccccn4)c3C)C2=O)cc1	–	-12.6% (inactive)
COc1ccc(CCNC(=O)CSc2nnc(-c3cccc(F)c3)o2)cc1OC	–	-14.4% (inactive)
CCOc1ccc(C(=O)NC(=S)Nc2ccc(NC(=O)C(C)C)cc2)cc1[N+](=O)[O-]	–	-3.94% (inactive)
Cc1nn(Cc2ccccc2)c(Cl)c1C(=O)OC1CCOC1=O (centres undefined)	15.8 µM (active)	–
O=C(C1CC1)N1CCN=C1SCc1ccc(Cl)cc1	–	-17.7% (inactive)
O=C(C/C(=N\NC(=O)c1ccccc1Br)C(F)(F)F)c1cccs1	–	-18.1% (inactive)
CCOC(=O)Cc1csc(SCC(=O)NC(C)C23CC4CC(CC(C4)C2)C3)n1 (centres undefined)	–	-15.9% (inactive)
Cc1ccc(C(=O)N2CCCC2)c(F)c1F	10 µM (active)	–
Cc1ccccc1N/C(SCc1ccc(Cl)cc1)=C(/C#N)C(N)=O	–	-18.2% (inactive)
CC(C)Nc1ncnc2c1nnn2Cc1ccccc1	28.2 µM (active)	–
O=c1c(O)c(Br)ccc2c(Br)c(O)c(O)c(O)c12	15.8 µM (active)	–
CC1CN(C(=S)SCC(=O)c2ccccc2)CC(C)O1 (centres undefined)	–	-10.1% (inactive)
O=C(COc1ccc(/C=N/NC(=O)c2ccc(O)cc2)cc1)Nc1ccc([N+](=O)[O-])cc1	–	-5.7% (inactive)
Cc1ccccc1-n1c(C)cc(/C=N/NC(=O)c2ccc(CN3CCOCC3)cc2)c1C	–	-16.5% (inactive)
COc1ccc(C(=O)NC2(C(F)(F)F)NC(=O)N(CCCc3ccccc3)C2=O)c(OC)c1OC (centres undefined)	–	-2.88% (inactive)

Structure (SMILES)	Potency	activity change, negative = inhibition
C/C(=N\NC(=O)c1ccc(NS(=O)(=O)c2cccs2)cc1)c1ccc2ccccc2c1	–	-21.6% (inactive)
CCCC/S(C)=N/S(=O)(=O)c1ccc(C)cc1 (centres undefined)	–	1.3% (inactive)
O=C(CCn1c(SCC(=O)c2ccccc2)nc2ccccc2c1=O)NCc1ccc(F)cc1	–	-4.59% (inactive)
CCC(C)(C(=O)Nc1ccccc1C)N(C(=O)CNC(C)=O)c1ccc(C)cc1 (centres undefined)	–	1.96% (inactive)
O=C(COC(=O)c1ccc(Cl)nc1)NCc1ccc2c(c1)OCO2	–	-9.81% (inactive)
COc1c(C(=O)N2CCCC2)ccc2ccccc12	12.6 µM (active)	–
Cc1ccc(NN=Nc2nc3c([nH]2)c(=O)n(C)c(=O)n3C)cc1	22.4 µM (active)	–
O=C1CC(c2cccc(Cl)c2)CC(O)=C1C=Nc1ccccc1 (centres undefined)	–	-9.88% (inactive)
O=C(CSCc1c(F)cccc1Cl)NCC1CCCO1 (centres undefined)	14.1 µM (active)	–
COc1ccc(S(=O)(=O)NC(C)C)cc1C(=O)NC1CCCCC1	–	-17.6% (inactive)
O=C(CN(Cc1ccccc1)C(=O)c1ccc2c(c1)OCCO2)NCc1ccc2c(c1)OCO2	–	-6.78% (inactive)
Cc1ccc(Oc2ccc(N)cc2)cc1	–	-24% (inactive)
O=C1NC(c2ccc(-c3ccccc3[N+](=O)[O-])o2)C(C(=O)c2ccc(Cl)cc2)C(O)(C(F)(F)F)N1 (centres undefined)	–	-3.47% (inactive)
CCC(C)C(=O)Nc1cc([N+](=O)[O-])ccc1Cl (centres undefined)	–	-1.06% (inactive)
Cc1ccc(C(=O)/C=C/Nc2ccc(S(=O)(=O)Nc3onc(C)c3C)cc2)cc1	–	-26.4% (inactive)
COc1ccc(C(=O)Nc2ncc3c(n2)-c2ccccc2CC3)cc1	–	-20.4% (inactive)
COc1ccc(NC(=O)c2nc(-n3nc(C)cc3C)ccc2Cl)cc1Cl	–	-17.4% (inactive)
O=C1C2C3C=CC(C4CC34)C2C(=O)N1c1nccs1 (centres undefined)	–	-6.02% (inactive)
Cc1ccc(CC2S/C(=C(/C#N)C(=O)N3CCOCC3)N(c3ccccc3)C2=O)cc1 (centres undefined)	–	-13.9% (inactive)
